Reference: PubChem BioAssay
Values without a mark were called inactive. For some assays here: Results with a measured potency or affinity are listed apart. Calls of active or inactive are those of the source. Unless noted, the rule behind the calls is not given here.

Tests used:
[1] = antimalarial activity against Dd2 strain (AID 2302;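 active = growth inhibition above 50% at the single 2 µM test dose, taken to imply half-maximal potency below 2 µM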;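 note: 0% = DMSO untreated growth and 100% = chloroquine plus artemisinin killed control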); conditions: P. falciparum Dd2 in RBCs, LDH growth readout, 72 h; at 2 µM; hits give high values
[2] = HepG2 cytotoxicity, primary screen, cytotoxicity control for P. falciparum antimalarial project, cell-based, ATP luminescence (AID 2303;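 active = inhibition above 50%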;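 note: 0% = DMSO wells and 100% = digitonin-killed cells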); conditions: HepG2 viability, 24-48 h, at 10 µM, hits give high values
[3] = target: L-lactate dehydrogenase (Plasmodium falciparum (isolate CDC / Honduras)) (UniProt Q27743); assay: PfLDH activity inhibition – cell lysate, 3D7 strain, counter-screen for P. falciparum growth inhibition project (AID 2304);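 note: 0% = vehicle and 100% = reference inhibitor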; conditions: P. falciparum 3D7 crude extract, LDH APAD/NBT absorbance; at 2 µM; hits give high values
Chain of L-lactate dehydrogenase (Plasmodium falciparum (isolate CDC / Honduras)) (Q27743 whole entry, looked up): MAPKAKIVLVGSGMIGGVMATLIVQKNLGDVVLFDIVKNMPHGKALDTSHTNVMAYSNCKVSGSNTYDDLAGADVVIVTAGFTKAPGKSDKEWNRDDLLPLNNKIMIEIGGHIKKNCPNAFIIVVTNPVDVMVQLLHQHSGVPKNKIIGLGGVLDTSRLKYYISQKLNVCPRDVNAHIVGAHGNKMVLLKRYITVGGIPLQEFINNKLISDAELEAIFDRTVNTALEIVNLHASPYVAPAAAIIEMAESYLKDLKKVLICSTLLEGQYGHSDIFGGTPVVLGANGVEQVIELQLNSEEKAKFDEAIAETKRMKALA

[4] = inhibition of 3D7 malaria parasite growth – strain 3D7 (AID 2306);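 note: 0% = DMSO wells and 100% = chloroquine plus artemisinin control wells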; conditions: P. falciparum 3D7 erythrocytic growth, LDH absorbance, 72 h; at 2 µM; hits give high values
[5] = target: Calcium-dependent protein kinase 1 (Plasmodium falciparum (isolate 3D7)) (UniProt P62344); assay: PfCDPK1 kinase inhibitors, biochemical, TCAMS library (AID 1159585; cut-off not given, nearly all actives have IC50 up to about 0.98 µM;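 note: inhibitors leave more ATP so luminescence rises with inhibition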); conditions: recombinant PfCDPK1, Kinase-Glo ATP depletion luminescence
Chain of Calcium-dependent protein kinase 1 (Plasmodium falciparum (isolate 3D7)) (P62344 whole entry, looked up): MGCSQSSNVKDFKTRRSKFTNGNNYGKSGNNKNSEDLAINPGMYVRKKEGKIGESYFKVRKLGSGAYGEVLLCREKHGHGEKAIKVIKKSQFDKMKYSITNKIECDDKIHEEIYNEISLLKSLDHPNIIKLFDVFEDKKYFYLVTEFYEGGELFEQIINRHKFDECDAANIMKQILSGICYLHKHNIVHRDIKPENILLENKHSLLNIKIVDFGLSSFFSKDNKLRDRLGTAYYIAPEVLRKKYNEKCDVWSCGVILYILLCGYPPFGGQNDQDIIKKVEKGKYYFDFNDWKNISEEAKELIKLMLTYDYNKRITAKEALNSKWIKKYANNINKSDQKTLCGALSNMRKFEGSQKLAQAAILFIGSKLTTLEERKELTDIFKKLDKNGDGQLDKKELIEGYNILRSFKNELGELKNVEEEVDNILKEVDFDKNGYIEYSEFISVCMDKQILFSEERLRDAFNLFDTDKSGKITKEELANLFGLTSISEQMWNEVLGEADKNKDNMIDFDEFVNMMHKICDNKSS

[6] = target: Plasmodium falciparum protein kinase 6 (PK6, PF3D7_1337100) (UniProt Q8IDW1); assay: PfPK6 kinase inhibitors, biochemical, TCAMS library (AID 1159586); conditions: recombinant PfPK6, Kinase-Glo ATP depletion luminescence
Chain of Plasmodium falciparum protein kinase 6 (PK6, PF3D7_1337100) (Q8IDW1 1-305): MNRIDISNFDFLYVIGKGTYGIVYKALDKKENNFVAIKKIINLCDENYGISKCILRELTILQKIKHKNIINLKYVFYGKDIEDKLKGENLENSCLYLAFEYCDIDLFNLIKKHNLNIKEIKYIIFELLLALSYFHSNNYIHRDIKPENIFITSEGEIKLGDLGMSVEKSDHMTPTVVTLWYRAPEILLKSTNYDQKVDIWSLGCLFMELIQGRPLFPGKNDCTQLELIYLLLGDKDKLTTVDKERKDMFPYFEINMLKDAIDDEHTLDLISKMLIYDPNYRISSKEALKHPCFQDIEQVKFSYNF

[7] = target: Protein kinase 7 (PK7), Plasmodium falciparum 3D7 (PF3D7_0213400) (UniProt Q7YTF7); assay: inhibition of Plasmodium PK7 catalytic activity – biochemical, TCAMS antimalarial set, Kinase-Glo luminescence (AID 1159587); conditions: recombinant PfPK7, Kinase-Glo ATP depletion luminescence
Chain of Protein kinase 7 (PK7), Plasmodium falciparum 3D7 (PF3D7_0213400) (Q7YTF7 1-343): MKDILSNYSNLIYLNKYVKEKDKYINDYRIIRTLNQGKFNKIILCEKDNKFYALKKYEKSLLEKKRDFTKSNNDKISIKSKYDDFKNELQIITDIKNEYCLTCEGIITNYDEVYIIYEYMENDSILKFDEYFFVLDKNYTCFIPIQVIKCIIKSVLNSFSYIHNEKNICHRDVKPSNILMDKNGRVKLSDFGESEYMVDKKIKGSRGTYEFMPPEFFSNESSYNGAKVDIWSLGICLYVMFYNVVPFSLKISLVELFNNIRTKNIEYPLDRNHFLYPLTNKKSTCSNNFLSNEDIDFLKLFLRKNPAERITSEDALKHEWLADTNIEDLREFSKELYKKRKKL

[8] = target: Calcium-dependent protein kinase 4 (Plasmodium falciparum (isolate 3D7)) (UniProt Q8IBS5); assay: PfCDPK4 kinase inhibitors, biochemical, TCAMS library (AID 1159588; cut-off not given, nearly all actives have IC50 up to about 0.91 µM); conditions: recombinant PfCDPK4, Kinase-Glo ATP depletion luminescence
Chain of Calcium-dependent protein kinase 4 (Plasmodium falciparum (isolate 3D7)) (Q8IBS5 whole entry, looked up): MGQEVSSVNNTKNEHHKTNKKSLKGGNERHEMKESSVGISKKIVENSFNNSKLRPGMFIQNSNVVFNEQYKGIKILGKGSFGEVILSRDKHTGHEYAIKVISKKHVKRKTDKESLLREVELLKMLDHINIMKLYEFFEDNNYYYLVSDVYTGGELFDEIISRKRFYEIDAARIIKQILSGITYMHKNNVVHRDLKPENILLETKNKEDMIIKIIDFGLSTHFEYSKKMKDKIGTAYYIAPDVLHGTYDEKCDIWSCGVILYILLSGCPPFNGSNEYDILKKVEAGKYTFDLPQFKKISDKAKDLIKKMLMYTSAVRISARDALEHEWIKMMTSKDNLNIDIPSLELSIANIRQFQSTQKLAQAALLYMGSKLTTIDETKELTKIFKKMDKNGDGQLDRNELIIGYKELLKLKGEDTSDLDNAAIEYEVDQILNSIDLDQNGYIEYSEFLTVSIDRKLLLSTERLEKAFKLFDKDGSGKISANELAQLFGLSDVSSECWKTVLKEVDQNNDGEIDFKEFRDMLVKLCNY

| Structure (SMILES) | growth inhibition [1] | inhibition [2] | inhibition [3] [%] | growth inhibition [4] | outcome [5] | outcome [6] | outcome [7] | outcome [8] |
| --- | --- | --- | --- | --- | --- | --- | --- | --- |
| CC(C)(O)CC(C)(C)c1cc(Cl)ccc1O | 1% | 5% | 7 | 96% (active) | inactive | inactive | inactive | inactive |
| CN1CCCN(Cc2ccc(-c3cccc(NC(=O)c4ccc(Cl)cc4)c3)cc2)CC1 | 50% (active) | 34% | -4 | 98% (active) | inactive | inactive | inactive | inactive |
| CN1CCC(COc2ccc(CN3CCC(NC(=O)c4cccc(Cl)c4)CC3)cc2)CC1 | 13% | 16% | -2 | 94% (active) | inactive | inactive | inactive | inactive |
| O=C(NCc1cccc(F)c1)Nc1ccc(-c2cccc(-c3nc4ccccc4[nH]3)c2)cc1 | 2% | 14% | 0 | 86% (active) | inactive | inactive | inactive | inactive |
| CN(CCNCc1ccc(-c2cccc(-c3nc4ccccc4[nH]3)c2)cc1)S(C)(=O)=O | 29% | 9% | -2 | 101% (active) | inactive | inactive | inactive | inactive |
| CC(C)Cn1cc(C2CCN(CCN3CCC(CNC(=O)c4ccc(-c5ccc(C#N)cc5)cc4)CC3)CC2)c2ccccc21 | 98% (active) | 28% | 8 | 100% (active) | inactive | inactive | inactive | inactive |
| CCC(C)(C)c1ccc2nc(N)nc(N)c2c1C | 82% (active) | 62% (active) | 1 | 91% (active) | inactive | inactive | inactive | inactive |
| CC(C)CC(NC(=O)c1cc2ccccc2s1)C(=O)N1CCCCCC1c1ccc(C(C)(C)C)cc1 (stereo not given) | 39% | 23% | -2 | 91% (active) | inactive | inactive | inactive | inactive |
| COc1ccc(OCCCON)cc1 | -3% | 3% | -1 | 98% (active) | inactive | inactive | inactive | inactive |
| COc1ccc2ncc(F)c(CCN3CC[C@@H](CNCc4ccc5c(c4C)OCCO5)C3)c2n1 | 11% | 17% | 1 | 94% (active) | inactive | inactive | inactive | inactive |
| O=C(Nc1ccc(I)cc1)N1CCc2sccc2C1CN1CCCCC1 (stereo not given) | 0% | 33% | 6 | 90% (active) | inactive | inactive | inactive | inactive |
| O=C(NC(=O)c1ccccc1O)c1ccccc1O | 79% (active) | -5% | -2 | 97% (active) | inactive | inactive | inactive | inactive |
| CN1CCC(N(Cc2ccc(-c3ccc(C(F)(F)F)cc3)nc2)C(=O)Cn2c(CCc3cccc(F)c3F)cc(=O)c3ccccc32)CC1 | 85% (active) | 60% (active) | 3 | 91% (active) | inactive | inactive | inactive | inactive |
| CC(=O)c1ccc(NC(=O)C2c3ccccc3C(=O)N(CC(C)C)C2c2cccs2)cc1 (stereo not given) | 51% (active) | 13% | -1 | 99% (active) | inactive | inactive | inactive | inactive |
| Cc1noc(C)c1S(=O)(=O)N(C)Cc1ccc(-c2ccc(Cl)cc2)o1 | 100% (active) | 10% | -3 | 100% (active) | inactive | inactive | inactive | inactive |
| O=C(Nc1cccc(-c2ccc(-c3nc4ccc(F)cc4[nH]3)s2)c1)c1ccncc1 | 29% | 74% (active) | -8 | 96% (active) | inactive | inactive | inactive | inactive |
| COc1cccc(NC(=O)c2cc(Br)cc(N3CCN(c4ccncc4)CC3)c2)c1 | 79% (active) | 30% | 0 | 100% (active) | inactive | inactive | inactive | inactive |
| CS(=O)(=O)CCN(CCS(C)(=O)=O)Cc1ccc(-c2ccc3ncnc(Nc4ccc(OCc5cccc(F)c5)c(Cl)c4)c3c2)o1 | 27% | -2% | -3 | 90% (active) | inactive | inactive | inactive | inactive |
| COc1cc(-c2nc3c4ccccc4c4ccccc4c3[nH]2)cc(OC)c1OC | 10% | 4% | 5 | 90% (active) | inactive | inactive | inactive | inactive |
| COc1cccc(C2CCN(CCN3CCC(NC(=O)c4ccc(-c5ccc(Cl)cc5)cc4)CC3)CC2)c1 | 42% | 31% | -12 | 93% (active) | inactive | inactive | inactive | inactive |

| Structure (SMILES) | growth inhibition [1] | inhibition [2] | inhibition [3] [%] | growth inhibition [4] | outcome [5] | outcome [6] | outcome [7] | outcome [8] |
| --- | --- | --- | --- | --- | --- | --- | --- | --- |
| CN(Cc1cc(C(F)(F)F)cc(C(F)(F)F)c1)C(=O)C(Cc1ccc(F)cc1)C1CCCNC1 (stereo not given) | 89% (active) | 10% | 4 | 96% (active) | inactive | inactive | inactive | inactive |
| Cc1cc2ncn(-c3nccc(NCc4ccc(F)c(C)c4)n3)c2cc1C | 82% (active) | 10% | -3 | 90% (active) | inactive | inactive | inactive | inactive |
| COc1ccc(C(=O)Nc2ccc(Nc3nc(C)cc(N(C)C)n3)cc2)c(OC)c1 | 72% (active) | 34% | 0 | 100% (active) | inactive | inactive | inactive | inactive |
| O=S(=O)(NCCN1CCCC1)c1ccc(-c2cccc(CNCc3ccccc3)c2)s1 | 43% | 44% | 0 | 94% (active) | inactive | inactive | inactive | inactive |
| COc1cccc(OCC2CCCN(CCCCNC(=O)c3ccc(NC(=O)c4ccc(Cl)cc4)cc3)C2)c1 (stereo not given) | 49% | 33% | 7 | 100% (active) | inactive | inactive | inactive | inactive |
| O=C(CC1SC(N2N=C(c3cccs3)CC2c2ccccc2)=NC1=O)Nc1ccccc1F (stereo not given) | 76% (active) | 9% | -2 | 87% (active) | inactive | inactive | inactive | inactive |
| CCC(=O)Oc1ccc(NC(=O)c2cccc(OC)c2)cc1 | 3% | 17% | 6 | 98% (active) | inactive | inactive | inactive | inactive |
| CC(C)C[C@H](NC(=O)c1ccc(OCCN2CCOCC2)cc1)C(=O)N[C@H](/C=N/N1CCN(C)C1=O)CCc1ccccc1 | 65% (active) | 3% | 3 | 90% (active) | inactive | inactive | inactive | inactive |
| CCCc1ccccc1OCC(O)CN(C1CCCC1)C1CCCC1 (stereo not given) | 97% (active) | 49% | -7 | 97% (active) | inactive | inactive | inactive | inactive |
| OC(CNCc1ccccc1OCc1ccccc1)c1cccc(Br)c1 (stereo not given) | 97% (active) | -1% | 0 | 100% (active) | inactive | inactive | inactive | inactive |
| COc1ccc(CNc2ccnc3cc(OC)ccc23)cc1 | 74% (active) | 7% | -7 | 100% (active) | inactive | inactive | inactive | inactive |
| NC1CCCN(Cc2cccc(-c3cccc(-c4nc5ccccc5[nH]4)c3)c2)C1 (stereo not given) | 61% (active) | 24% | -5 | 101% (active) | inactive | inactive | inactive | inactive |
| CCCN1CCN(CCCCNc2c3ccccc3nc3ccccc23)CC1 | 0% | 34% | -8 | 100% (active) | inactive | inactive | inactive | inactive |
| O=C(O[C@@H]1CN[C@H](C#Cc2cc3c(Nc4ccc5c(cnn5Cc5ccccc5)c4)ncnc3s2)C1)N1CCCC1 | 87% (active) | 8% | -1 | 99% (active) | inactive | inactive | inactive | inactive |
| CN1CCN(Cc2ccc(-c3ccc4c(Nc5cc(O)c(F)cc5Cl)ccnc4c3)o2)CC1 | 99% (active) | 27% | 3 | 101% (active) | inactive | inactive | inactive | inactive |
| CCN(CCCN1CCCCC1)c1cc(C)nc(Nc2ccc(Cl)c(C(F)(F)F)c2)n1 | 55% (active) | 43% | 2 | 96% (active) | inactive | inactive | inactive | inactive |
| CCn1ccc2c(N3CCCC3=O)cc(C(=O)N[C@@H](Cc3ccccc3)[C@H](O)CNC(C)(C)CCCC(C)C)cc21 | 98% (active) | 11% | -3 | 96% (active) | inactive | inactive | inactive | inactive |
| O=C(NCc1ccc(C(=O)NC2CCCCCC2)cc1)c1ccc(O)c(-c2ccc(Cl)c(Cl)c2)c1 | 21% | -1% | -3 | 83% (active) | inactive | inactive | inactive | inactive |
| CCN(CC)CCN(Cc1ccc(-c2ccc(C(F)(F)F)cc2)cc1)C(=O)Cn1c(CCc2ccc(F)c(F)c2)nc(=O)c2ccccc21 | 62% (active) | 31% | 3 | 99% (active) | inactive | inactive | inactive | inactive |
| COc1ccc(-c2cccc(NC(=O)c3cccc(C#N)c3)c2)cc1CN1CCC(O)CC1 | 13% | 30% | -3 | 97% (active) | inactive | inactive | inactive | inactive |
